Compound activity from PubChem BioAssay.
FBW7 act = FBW7 E3 ligase activators, primary screen, biochemical, AlphaScreen, human. AID 1259310, 2017. F-box/WD repeat-containing protein 7 (Homo sapiens), Q969H0. hit rate 0.13% among 650,000. normalized activity (activation), % at 26.1 µM. AlphaScreen FBW7–phospho-cyclin E peptide binding, activator screen; in the data active means normalized activity above about 1.9%;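 further: purified mutant Fbw7 with reduced substrate affinity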
TEAD-YAP block = TEAD-YAP interaction inhibition, primary screen, TEAD-YAP interaction inhibitor project, luminescence, HEK-TIYL cells | TEAD-Gal4/YAP UAS-luciferase luminescence | inhibition, % at 9.12 µM | hit rate 1.4% among 640,000 | AID 1259422, 2018; in the data active means inhibition above about 32%;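 further: 0% = median of test compound wells and 100% = reference inhibitor wells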
GPR151 ag = activators of human GPR151, primary screen, cell-based, PathHunter beta-arrestin, luminescence. G-protein coupled receptor 151 (Homo sapiens), Q8TDV0. PathHunter beta-arrestin GPR151 cells. activation, % at 11.2 µM. hit rate 1% among 650,000; in the data active means activation above about 4.9%;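 further: 0% = median of compound wells and 100% = cells with positive control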
MITF inh = MITF inhibitors, primary screen, biochemical, AlphaScreen, human; Microphthalmia-associated transcription factor (Homo sapiens), O75030; AlphaScreen MITF homodimerization, bead proximity signal; inhibition, % at 2.6 µM; hit rate 0.91% among 650,000; in the data active means inhibition above about 50%;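 further: 0% = vehicle wells with protein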
Target sequence (O75030 whole entry, looked up): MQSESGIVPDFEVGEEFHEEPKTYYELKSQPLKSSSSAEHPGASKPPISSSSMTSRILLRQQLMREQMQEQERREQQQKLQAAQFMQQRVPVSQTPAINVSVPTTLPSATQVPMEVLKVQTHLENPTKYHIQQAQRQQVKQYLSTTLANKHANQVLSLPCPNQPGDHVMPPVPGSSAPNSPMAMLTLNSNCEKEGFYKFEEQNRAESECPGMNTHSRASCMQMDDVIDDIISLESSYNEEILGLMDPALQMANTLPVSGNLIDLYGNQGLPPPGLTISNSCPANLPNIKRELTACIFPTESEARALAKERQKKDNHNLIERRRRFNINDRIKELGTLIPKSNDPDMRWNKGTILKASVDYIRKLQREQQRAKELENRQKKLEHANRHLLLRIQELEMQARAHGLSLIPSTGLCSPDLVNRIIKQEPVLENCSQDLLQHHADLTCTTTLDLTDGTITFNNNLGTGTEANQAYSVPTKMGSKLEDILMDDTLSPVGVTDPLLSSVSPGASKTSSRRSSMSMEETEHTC
MITF confirm = MITF inhibitors, retest of hits, confirmation, biochemical, AlphaScreen, triplicate | shares compounds with MITF inh | AlphaScreen MITF homodimerization, biotin/His-MITF beads | inhibition, % at 2.6 µM | hit rate 16% among 4,700 | AID 1259372, 2018;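 active means inhibition above a cutoff derived from the DMSO control wells, cut at about 28% in these data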;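 further: 0% = MITF dimer wells with DMSO only; inhibitors lower the bead chemiluminescence by keeping MITF from dimerizing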
AS interf DR = AlphaScreen optical interference compounds, dose response, counter-screen, biochemical, HTS. IC50, µM. AID 1259373, 2018. hit rate 6% among 480. shares compounds with MITF inh. AlphaScreen optical interference counterscreen, cell-free; call rule not given here
AS interf ctr = AlphaScreen optical interference compounds, counter-screen for MITF inhibitor project, biochemical, triplicate. shares compounds with MITF inh. LysRS AlphaScreen counterscreen, signal interference. inhibition, % at 2.6 µM. hit rate 7.6% among 4,700. AID 1259376, 2018;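 active means inhibition above a cutoff derived from the DMSO control wells, cut at about 30% in these data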
* hit, by the source's call; nt = no result given. This is a sample that favours compounds with a hit; in the whole collection about 3.5% have one here.

SMILES	FBW7 act	TEAD-YAP block	GPR151 ag	MITF inh	MITF confirm	AS interf ctr	others
COc1cccc(CN2CCN(Cc3cccc(OC)c3OC)CC2)c1	0	-2	0	74*	17	19
COC(=O)c1c(NC(=O)CCN2CCN(C)CC2)sc2c1CCC2	0	5	1	90*	5	7
COc1ccc(-c2cc3nc(C)cc(=O)n3[nH]2)cc1	0	-21	-1	6	nt	nt
CCN(CC)C(=O)/C(=C/c1cn(CC)c2ccccc12)NC(=O)c1ccc(OC)cc1	0	-4	0	14	nt	nt
O=C1N[C@@H](Cc2ccc(O)cc2)C(=O)N2CCN(C(=O)NC3CCCCC3)C[C@H]12	0	-1	-1	70*	69*	-5	AS interf DR=>6.5
Brc1cccc(OCCCCN2CCNCC2)c1	0	0	0	48	nt	nt
CN(CC(=O)Nc1cccc(F)c1)CC(=O)Nc1ccccc1Oc1ccccc1	0	-4	4	70*	-10	9
CCNS(=O)(=O)c1ccc(Cl)c(Cl)c1	0	4	0	56*	-2	5
O=C(CN(Cc1ccccc1)S(=O)(=O)c1ccccc1)Nc1ccc2c(c1)OCO2	0	12	1	-12	nt	nt
CNC(=O)c1c(NC(=O)c2ccccc2)sc2c1CCC(C(C)(C)C)C2 (stereo unspecified)	0	-22	0	9	nt	nt
CCOC(=O)N1CCN(Cc2ccc(OC)c(Br)c2)CC1	0	-5	-1	2	nt	nt
COc1ccc(-c2nonc2-c2ccc(OC)cc2)cc1	0	6	-1	-11	nt	nt
CCn1c2ccccc2c2cc(CN3CCN(Cc4ccccc4F)CC3)ccc21	0	8	-1	82*	17	19
O=C(N/N=C/c1cccc(O)c1O)c1nn(Cc2ccccc2)c(=O)c2ccccc12	-1	-17	-1	25	nt	nt
COc1ccc(CCN(C)C2CCCN(C3CCC3)C2)cc1OC (stereo unspecified)	0	-4	0	-3	nt	nt
COc1ccccc1COCC(O)CNCC12CC3CC(CC(C3)C1)C2 (stereo unspecified)	1	10	-1	64*	15	16
FC(F)(F)c1ccccc1CN1CCN(C2CCCC2)CC1	0	6	3	64*	-5	-2
C=CCN1C(=Nc2cccnc2)SCC1(O)c1ccc(C)cc1 (stereo unspecified)	0	25	0	15	nt	nt
COc1ccc(F)c(CN2CCC(C3(CCc4ccccc4)NC(=O)NC3=O)CC2)c1 (stereo unspecified)	0	4	1	81*	2	-2
Cc1ccc(C2NS(=O)(=O)N=C2N)cc1 (stereo unspecified)	0	5	1	52*	10	15
Cc1cc(C(F)(F)F)nc(SCc2ccc(C(=O)O)o2)n1	0	8	-1	7	nt	nt
COc1ccccc1OCCN1CCN(C)CC1	0	-6	1	73*	5	9
Cc1ccccc1CN1CCN(CC2CC3C=CC2C3)CC1 (stereo unspecified)	0	1	-2	77*	-1	12
O=C(O)CCN(CCC(=O)O)c1ccc(O)cc1	-1	-19	2	69*	48*	-10	AS interf DR=>6.5
c1ccc(N=c2scc(-c3ccccc3)n2Cc2ccco2)cc1	0	-27	-1	14	nt	nt
SMILES	FBW7 act	TEAD-YAP block	GPR151 ag	MITF inh	MITF confirm	AS interf ctr	others
O=C(/C=C/c1ccco1)NC(=S)Nc1cc(C(=O)O)ccc1Cl	0	10	-1	63*	69*	7	AS interf DR=>6.5
CCOc1cccc(OCCCNCCCOC)c1	0	1	1	89*	-6	14
CCOC(=O)c1ccccc1NC(=O)c1cnc(N2CCN(c3ccccn3)CC2)c2ccccc12	0	9	0	-6	nt	nt
CC(C)N(C)CCOC(=O)/C=C/c1ccco1	-1	-2	-1	59*	62*	7	AS interf DR=>6.5
COc1ccc(CN2CCN(Cc3ccc(Br)cc3)CC2)cc1OC	0	17	-1	74*	5	3
COc1ccccc1C1(O)CCN(C(=O)c2cccs2)CC1	0	-1	0	-8	nt	nt
CCOC(=O)CC(=O)CSc1nc2c(cc1C#N)CN(C)CC2	0	-8	-1	53*	23	5
Cn1c(-c2ccccc2)cnc1NCc1cc(Cl)ccc1O	1	-33	0	40	nt	nt
CC(C)(C)c1ccc(SCCc2ccccn2)cc1	0	-54	-1	63*	2	7
Cc1c(C(=O)Nc2ccc(-c3nc4cc(Cl)ccc4o3)cc2)oc2ccccc12	0	-1	-1	3	nt	nt
O=C(/C=C/c1ccco1)NCc1cccc(CNC(=O)/C=C/c2ccco2)c1	0	4	2	74*	82*	16	AS interf DR=>6.5
COc1ccc(CN2CCN(Cc3ccccc3C(F)(F)F)CC2)c(OC)c1	0	7	0	78*	16	14
O=C(Oc1ccc(S(=O)(=O)c2ccc(OC(=O)c3ccco3)cc2)cc1)c1ccco1	0	-2	1	2	nt	nt
COc1cccc(-c2cn[nH]c2C2CCN(CC3CC3)CC2)c1	0	3	1	-27	nt	nt
Cc1ccc(COc2ccc(/C=N/N=C3\NC(=O)C(CC(=O)O)S3)cc2)cc1 (stereo unspecified)	0	-15	0	53*	35*	12	AS interf DR=>6.5
N#Cc1ccccc1NC(=O)c1ccc(S(=O)(=O)N2CCCC2)cc1	0	-5	1	5	nt	nt
OCC1CCCN1c1nc(NC2CCN(Cc3ccccc3)CC2)c2ncn(C3CCCCC3)c2n1 (stereo unspecified)	0	-15	-1	2	nt	nt
COc1cc2nc(Nc3cccc(N(C)C)c3)nc(Nc3ccc(N4CCOCC4)cc3)c2cc1OC	0	5	0	14	nt	nt
Cc1ccc(OCCCN(C)C)c([N+](=O)[O-])c1	0	-3	0	68*	-1	10
O=C(c1ccc(-c2ccccc2)cc1)N1CCN(Cc2cccnc2)CC1	0	-10	1	68*	19	15
CCOC(=O)/C(C#N)=C1\SCC(=O)N1c1ccc(OC)cc1	0	5	-4	3	nt	nt
COc1cc(C2C(C(=O)Nc3ccc(Br)cn3)=C(C)NC3=C2C(=O)CCC3)cc(OC)c1OC (stereo unspecified)	0	-1	1	16	nt	nt
